From the supplement of paper PMC8728848
Many of the other results were omitted from the sample, so the strongest signals are more common in it than they were.

Key:
Test in all cases: glycan array binding signal (z-score within array); higher = stronger binding
Conditions in all cases: glycan notation: IUPAC condensed, linker removed
[1] = target: Fuc(a1-2)Gal(b1-3)GlcNAc(b1-2)Man(a1-3)[Fuc(a1-2)Gal(b1-3)GlcNAc(b1-2)Man(a1-6)]Man(b1-4)GlcNAc(b1-4)[Fuc(a1-6)]GlcNAc
In short: (§1)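 Columns mapping to the same glycan were averaged after glycan names were converted to IUPAC-condensed notation. The data come from 3228 arrays in the Consortium for Functional Glycomics database, limited to those with an available protein sequence. Binding is reported as a within-array Z-score averaged across arrays of one protein sequence and across linkers.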

[2] = target: Fuc(a1-2)Gal(b1-4)[Fuc(a1-3)]GlcNAc(b1-3)GalNAc
In short: as §1

[3] = target: Fuc(a1-2)[GalNAc(a1-3)]Gal(b1-4)Glc
In short: as §1

[4] = target: Fuc(a1-2)[GalNAc(a1-3)]Gal(b1-4)GlcNAc(b1-2)Man(a1-3)[Fuc(a1-2)[GalNAc(a1-3)]Gal(b1-4)GlcNAc(b1-2)Man(a1-6)]Man(b1-4)GlcNAc(b1-4)GlcNAc
In short: as §1

[5] = target: Fuc(a1-2)[GalNAc(a1-3)]Gal(b1-4)GlcNAc(b1-3)Gal(b1-4)GlcNAc
In short: as §1

[6] = target: Fuc(a1-2)[GalNAc(a1-3)]Gal(b1-4)GlcNAc(b1-3)Gal(b1-4)GlcNAc(b1-3)Gal(b1-4)GlcNAc
In short: as §1

[7] = target: Fuc(a1-2)[GalNAc(a1-3)]Gal(b1-4)[Fuc(a1-3)]GlcNAc(b1-3)GalNAc
In short: as §1

[8] = target: Fuc(a1-3)[Gal(b1-4)]GlcNAc(b1-6)[Gal(b1-3)GlcNAc(b1-3)]Gal(b1-4)Glc
In short: as §1

[9] = target: Fuc(a1-3)[Gal(b1-4)]GlcNAc6S
In short: as §1

Fuc(a1-4)GlcNAc = target: Fuc(a1-4)GlcNAc
In short: as §1

[10] = target: Gal(a1-3)Gal(b1-3)GlcNAc(b1-3)GalNAc
In short: as §1

Gal(a1-3)GalNAc = target: Gal(a1-3)GalNAc
In short: as §1

[11] = target: Gal(b1-3)GalNAc(a1-3)[Fuc(a1-2)]Gal(b1-4)Glc
In short: as §1

[12] = target: Gal(b1-3)[Fuc(a1-4)]GlcNAc(b1-2)Man(a1-3)[Gal(b1-3)[Fuc(a1-4)]GlcNAc(b1-2)Man(a1-6)]Man(b1-4)GlcNAc(b1-4)[Fuc(a1-6)]GlcNAc
In short: as §1

[13] = target: Gal(b1-3)[Fuc(a1-4)]GlcNAc(b1-3)Gal(b1-3)[Fuc(a1-4)]GlcNAc
In short: as §1

[14] = target: Gal(b1-4)GlcNAc(b1-2)Man(a1-3)Man(b1-4)GlcNAc(b1-4)GlcNAc
In short: as §1

Gal3S(b1-3)GalNAc = target: Gal3S(b1-3)GalNAc
In short: as §1

Gal3S(b1-3)GlcNAc = target: Gal3S(b1-3)GlcNAc
In short: as §1

Gal3S(b1-4)Glc6S = target: Gal3S(b1-4)Glc6S
In short: as §1

Gal3S(b1-4)GlcNAc = target: Gal3S(b1-4)GlcNAc
In short: as §1

[15] = target: GalNAc(a1-3)GalNAc(b1-3)Gal(a1-4)Gal(b1-4)GlcNAc
In short: as §1

Glc(a1-4)Glc = target: Glc(a1-4)Glc
In short: as §1

Glc(b1-4)Glc = target: Glc(b1-4)Glc
In short: as §1

GlcA(b1-3)GlcNAc = target: GlcA(b1-3)GlcNAc
In short: as §1

[16] = target: GlcNAc(b1-2)Man(a1-3)[GlcNAc(b1-2)Man(a1-6)]Man(b1-4)GlcNAc(b1-4)GlcNAc
In short: as §1

[17] = target: GlcNAc(b1-2)[GlcNAc(b1-6)]Man(a1-6)[GlcNAc(b1-2)Man(a1-3)][GlcNAc(b1-4)]Man(b1-4)GlcNAc(b1-4)GlcNAc
In short: as §1

GlcNAc(b1-3)Man = target: GlcNAc(b1-3)Man
In short: as §1

[18] = target: GlcNAc6S(b1-3)Gal(b1-4)GlcNAc
In short: as §1

[19] = target: Man(a1-3)[Man(a1-6)]Man(a1-6)[Man(a1-3)]Man
In short: as §1

[20] = target: Neu5Ac(a2-3)Gal(b1-3)[Neu5Ac(a2-6)]GalNAc
In short: as §1

B1: Gal 9 (Canis lupus) (protein)
chain: MAFSSSQPPYLSPGVPFSGKIQGGLQDGLKITINGTILYCNGTRFAVNFHSGHSDSDIAFHFNPRFEEGGYVVCNTKQKGSWGSEERKMQMPFQMGNPFELCFMVNSCDFKVTVNGSHFTQYSHRVPFHYVDTLSITGAVQLSYISFQSPGVWQSSSAPITQTVIHTVQTTPGQPFPNPIIPPTAYPTPTYPMPFFTSIPGGLYPSKSIIVSGTVLPGAKRFHINLRSGNDIAFHLNPRFNENTVVRNMQINNSWGSEERSLPRKMPFVQGQSFSVWIMCEGHCFKVAVDGEHLFEYYHRLKNLLAINNMEVAGDVQLTHVQT
glycan array binding signal (z-score) [1]: -0.285 | glycan array binding signal (z-score) [2]: -0.26 | glycan array binding signal (z-score) [3]: 2.88 | glycan array binding signal (z-score) [4]: 9.39 | glycan array binding signal (z-score) [5]: 5.36 | glycan array binding signal (z-score) [6]: 2.68 | glycan array binding signal (z-score) [7]: -0.288 | glycan array binding signal (z-score) [8]: -0.156 | glycan array binding signal (z-score) [9]: -0.337 | glycan array binding signal (z-score) (Fuc(a1-4)GlcNAc): -0.346 | glycan array binding signal (z-score) [10]: 0.104 | glycan array binding signal (z-score) (Gal(a1-3)GalNAc): -0.296 | glycan array binding signal (z-score) [11]: 3.45 | glycan array binding signal (z-score) [12]: -0.287 | glycan array binding signal (z-score) [13]: -0.315 | glycan array binding signal (z-score) [14]: 0.09 | glycan array binding signal (z-score) (Gal3S(b1-3)GalNAc): 5.93 | glycan array binding signal (z-score) (Gal3S(b1-3)GlcNAc): 0.396 | glycan array binding signal (z-score) (Gal3S(b1-4)Glc6S): 3.83 | glycan array binding signal (z-score) (Gal3S(b1-4)GlcNAc): 0.222 | glycan array binding signal (z-score) [15]: 3.04 | glycan array binding signal (z-score) (Glc(a1-4)Glc): -0.327 | glycan array binding signal (z-score) (Glc(b1-4)Glc): -0.311 | glycan array binding signal (z-score) (GlcA(b1-3)GlcNAc): -0.341 | glycan array binding signal (z-score) [16]: -0.332 | glycan array binding signal (z-score) [17]: -0.338 | glycan array binding signal (z-score) (GlcNAc(b1-3)Man): -0.347 | glycan array binding signal (z-score) [18]: -0.104 | glycan array binding signal (z-score) [19]: -0.346 | glycan array binding signal (z-score) [20]: -0.055
